Data taken from PMC7819943, “Rice protein-binding microarrays: a tool to detect cis-acting elements near promoter regions in rice”.
Over roughly 35,000 sequences, “fluorescence intensity (a.u.)” has its median near 10,000; the highest 2% begin near 52,000. This is one part of a sample in which the highest values are shown more often than they occur.

Molecular target: T1, OsWOX13 (Oryza sativa, UniProt Q5QMM3 1-267)
T1 sequence: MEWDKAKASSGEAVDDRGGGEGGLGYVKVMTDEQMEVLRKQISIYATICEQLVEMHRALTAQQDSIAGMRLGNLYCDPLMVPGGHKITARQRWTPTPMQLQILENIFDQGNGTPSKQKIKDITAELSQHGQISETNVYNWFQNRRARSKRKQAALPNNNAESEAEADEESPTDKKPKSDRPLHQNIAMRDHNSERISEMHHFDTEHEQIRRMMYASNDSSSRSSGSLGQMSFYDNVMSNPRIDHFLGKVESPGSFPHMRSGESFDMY
Assay: protein-binding microarray (RPBM); PBS, 2% BSA, 51.3 ng/ul salmon testes DNA, 50 uM zinc acetate, 200 nM TF, 25 C, 1 h; high values mean tight binding
Details: protein: recombinant; tags: N-terminal polyhistidine and DsRed monomer fusion (pET32a); label: CyDye5-dUTP incorporated in the synthesized complementary strand; 3' TTTTT single-stranded linker to array surface; dsDNA, one strand shown
Method in brief: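 Transcription factors, each fused N-terminally to a polyhistidine tag and DsRed, were expressed in E. coli BL21-CodonPlus and purified on Ni–NTA. A custom Agilent array was made double-stranded by primer extension with Cy5-dUTP and blocked with 2% BSA. It was incubated with 200 nM protein in PBS, 2% BSA, salmon testes DNA and 50 µM zinc acetate at 25 °C for 1 h, then washed. The binding signal is per-feature fluorescence intensity (arbitrary units) read on an Axon 4000B scanner.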

Which binding signal does the source give for “TGCTAATGACTGATTAATTAGGCTTAATAAATTCGTCTTGCGGAGTCACCTAGTGCAG” here?
Its binding signal is 35300 fluorescence intensity (a.u.).

How did the binding signal turn out when “AATGCTAATGACAGATTAATTAGGCTTAATAAATTTGTCTCGGAGTCACCTAGTGCAG” was run?
Its binding signal is 29500 fluorescence intensity (a.u.).

“TGCTAATGACTGATTAATTAGGCTTAATAAATTTGTCTCGCGGAGTCACCTAGTGCAG” was tested. Which binding signal did it give?
The binding signal was 64800 fluorescence intensity (a.u.).

“TATAATAATTAAAACTCAATCAATCATACGTTAATAGCACCGGAGTCACCTAGTGCAG” was tested. Which binding signal did it give?
Its binding signal is 20000 fluorescence intensity (a.u.).

Which binding signal does the source give for “ATGATGATTGTTAGTGGATGATGATGTGTCATCTTGTTAACGGAGTCACCTAGTGCAG” here?
The binding signal was 38400 fluorescence intensity (a.u.).

With “CACGGATTATTTTGAGCAATTACCGCTCTAATCCGGGGCGCGGAGTCACCTAGTGCAG” as the sequence, how does the binding signal read?
Its binding signal is 3600 fluorescence intensity (a.u.).

“ACACATAATGTAATCTATTTTGATATAACCAAAAGCTGTTCGGAGTCACCTAGTGCAG” was tested. Which binding signal did it give?
Its binding signal is 7540 fluorescence intensity (a.u.).

Which binding signal does the source give for “TGGTCCTTTACATTGCAATTAATTTGTTTGGAATTTATTACGGAGTCACCTAGTGCAG” here?
The binding signal was 8240 fluorescence intensity (a.u.).

For “AATTATTGATTTGATGAAACTAATTTAGTATTATAAAGAGCGGAGTCACCTAGTGCAG”, which binding signal is on record?
Its binding signal is 51000 fluorescence intensity (a.u.).

Which binding signal does the source give for “AGATAATTTGTGATTGATGTCATAGTAGTAGAGAAAACCACGGAGTCACCTAGTGCAG” here?
The binding signal was 46800 fluorescence intensity (a.u.).

How did the binding signal turn out when “GTATAATTGACAGATGAATTTCACGCAAGAGTATATTGAGCGGAGTCACCTAGTGCAG” was run?
The binding signal was 55900 fluorescence intensity (a.u.).

For “ATATATATTGATTATATGTTTATTTTGTATGAAGATGTTCCGGAGTCACCTAGTGCAG”, which binding signal is on record?
The binding signal was 34900 fluorescence intensity (a.u.).

With “GGATGTCATGATAATTGACTTATGACAATGTGATTATTTCCGGAGTCACCTAGTGCAG” as the sequence, how does the binding signal read?
The binding signal was 19700 fluorescence intensity (a.u.).

For “TATAATTGATTATTGTGACCTCATGATAGAGACAAGACCACGGAGTCACCTAGTGCAG”, which binding signal is on record?
Its binding signal is 53500 fluorescence intensity (a.u.).

With “GATTATAATTTGTAAGATAATTGACCATGGAGAAGATTCACGGAGTCACCTAGTGCAG” as the sequence, how does the binding signal read?
Its binding signal is 16300 fluorescence intensity (a.u.).

Which binding signal does the source give for “CAGTATATAAATAATTTGAATTAGATGAGATATATCCTAGCGGAGTCACCTAGTGCAG” here?
The binding signal was 8160 fluorescence intensity (a.u.).

For “GATAATTGACAAGATTGAACCATATGTGATGTATTATTTCCGGAGTCACCTAGTGCAG”, which binding signal is on record?
Its binding signal is 53200 fluorescence intensity (a.u.).

Which binding signal does the source give for “ATCTCAATCAGCAACACAAATGACCCTGACCCACGATCCACGGAGTCACCTAGTGCAG” here?
Its binding signal is 20900 fluorescence intensity (a.u.).

For “GCCGTTAGTTAATTATTATCCGGTAAAGAAGATTAGTAGTCGGAGTCACCTAGTGCAG”, which binding signal is on record?
Its binding signal is 12200 fluorescence intensity (a.u.).

With “CGTTTCTTGATTCGATGGTTGATGGATTTTGGTTTGTGGACGGAGTCACCTAGTGCAG” as the sequence, how does the binding signal read?
The binding signal was 4980 fluorescence intensity (a.u.).

“ATTGATTTGATGAAACTAATTTACGGCACAATAGCAAATCCGGAGTCACCTAGTGCAG” was tested. Which binding signal did it give?
The binding signal was 57600 fluorescence intensity (a.u.).

For “AAATATATTCAATTATTGATTTGATGAAACTAATTTCGTACGGAGTCACCTAGTGCAG”, which binding signal is on record?
Its binding signal is 23500 fluorescence intensity (a.u.).

For “GGCAATCAATTATTAATTGATTAATTCCATGAATAGCACACGGAGTCACCTAGTGCAG”, which binding signal is on record?
Its binding signal is 64900 fluorescence intensity (a.u.).

Which binding signal does the source give for “ATCACCTAATCAATTGAATCCATCAATTCAAGTAGATTCACGGAGTCACCTAGTGCAG” here?
Its binding signal is 9390 fluorescence intensity (a.u.).

How did the binding signal turn out when “TTATGAAAATATATTTAATTATTGATTTGATGAAACTAATCGGAGTCACCTAGTGCAG” was run?
The binding signal was 5790 fluorescence intensity (a.u.).

“GCACACATGATCAATCAATTAATAGATTAGGTAGGTACGGCGGAGTCACCTAGTGCAG” was tested. Which binding signal did it give?
Its binding signal is 51100 fluorescence intensity (a.u.).

“TATATATATATATATATATAGACACACACATCAACAACAACGGAGTCACCTAGTGCAG” was tested. Which binding signal did it give?
The binding signal was 16000 fluorescence intensity (a.u.).

How did the binding signal turn out when “TTAATTGCTATGTTTTGACCAGTCAACGCATAGGTCGTTTCGGAGTCACCTAGTGCAG” was run?
The binding signal was 15500 fluorescence intensity (a.u.).

With “ATTGCACAGATTGTGACTAATTTGCGAGACGAATCTTTTACGGAGTCACCTAGTGCAG” as the sequence, how does the binding signal read?
Its binding signal is 7340 fluorescence intensity (a.u.).

How did the binding signal turn out when “TTGGAATTTGGGGATTGGGAAGAGAGAAATCAGATTGGAACGGAGTCACCTAGTGCAG” was run?
Its binding signal is 4300 fluorescence intensity (a.u.).

“CGGAAGATTGGAATGGAAATCGGAGAGAGCAGGGGCGGTGCGGAGTCACCTAGTGCAG” was tested. Which binding signal did it give?
The binding signal was 12800 fluorescence intensity (a.u.).

“ATTAATTAGCTGCCCGCAGACAAGACCCGTGACTTTGGCCCGGAGTCACCTAGTGCAG” was tested. Which binding signal did it give?
Its binding signal is 23800 fluorescence intensity (a.u.).

With “AATTAACATCAATAACAAAGTGTTGTACTGTAATCATCTTCGGAGTCACCTAGTGCAG” as the sequence, how does the binding signal read?
Its binding signal is 4050 fluorescence intensity (a.u.).

“ATAATAATTAATATTTCATTAATTATATGCTAACGAGTTTCGGAGTCACCTAGTGCAG” was tested. Which binding signal did it give?
The binding signal was 43400 fluorescence intensity (a.u.).

With “AAAGATTGCCGAGTTTAATTGCAATCAATTACGGGAAGATCGGAGTCACCTAGTGCAG” as the sequence, how does the binding signal read?
Its binding signal is 52900 fluorescence intensity (a.u.).

“TACTATTAATCAATCACATATAATTAACAATTAGTGTGATCGGAGTCACCTAGTGCAG” was tested. Which binding signal did it give?
Its binding signal is 41200 fluorescence intensity (a.u.).

“GGTTAATCAATCAATCAGTTAATTACACAATTACTCACATCGGAGTCACCTAGTGCAG” was tested. Which binding signal did it give?
Its binding signal is 57300 fluorescence intensity (a.u.).

With “ATAATTAAAACTCAATTAATCACACGTTATTATCACATCGCGGAGTCACCTAGTGCAG” as the sequence, how does the binding signal read?
Its binding signal is 14200 fluorescence intensity (a.u.).

With “GCTTAATTAACAATCAACATAACTACTAACTAGTGTTGTTCGGAGTCACCTAGTGCAG” as the sequence, how does the binding signal read?
The binding signal was 57300 fluorescence intensity (a.u.).

For “TACAATTATGATTTGCCTTCAAATTTGCATTTTCATATTTCGGAGTCACCTAGTGCAG”, which binding signal is on record?
The binding signal was 13500 fluorescence intensity (a.u.).

Which binding signal does the source give for “TAGTACTCTCAATTAATTACAAACCACACCATCAAATTCTCGGAGTCACCTAGTGCAG” here?
The binding signal was 7020 fluorescence intensity (a.u.).

How did the binding signal turn out when “GAAGATTTAATTGCAACAAATTTAATAGTGCAATCGGATCCGGAGTCACCTAGTGCAG” was run?
Its binding signal is 40800 fluorescence intensity (a.u.).

How did the binding signal turn out when “TATAATTAATTATTTGCTAGATTTCATTCATATGACAATTCGGAGTCACCTAGTGCAG” was run?
The binding signal was 54600 fluorescence intensity (a.u.).

How did the binding signal turn out when “TATTTAATTGCAACGAATACAATAGTTTAATCGGATTATACGGAGTCACCTAGTGCAG” was run?
The binding signal was 9360 fluorescence intensity (a.u.).
